Drawing on ChEMBL document CHEMBL3988442, “University of Dundee, Small-Polar-MMV Screening Library” (2021), this text covers Percent Effect for 19 compounds.

The structures appear in SMILES notation.

The assay concerns the target Shiga toxin 2 (Escherichia coli O157:H7) (UniProt P09385+P09386). The assay is described as follows: E. coli 0.157:H7 Shiga Toxin SOP - stx2 screening assay. Format: functional. Set-up: scale not given: direction of the effect not stated beside the values. The note with it: 30 µM.
Consider `CCN1CCN(CC(O)c2ccc(F)cc2)CC1` (centres undefined), for which the Percent Effect amounted to 19.4%.
Take `CCN1CCC(CNC(=O)NCc2cc(-c3ccc(C)cc3)no2)C1` (centres undefined): the Percent Effect is -44.9%.
The result for `O=C(NCc1ccco1)[C@H]1C[C@@H]2CCN(c3ccncn3)C[C@@H]2O1` reads -6.97%; that for `O=C(NCc1ccc(-c2ccn[nH]2)cc1)N1CCC(N2CCCC2)C1` (centres undefined), 9.65%; that for `CC(C)NC(=O)N1CCC2(C1)CN(c1ccsc1)C(=O)CN2C` (centres undefined), -17.6%.
Regarding `Cc1oc(C)c(C(=O)NCc2cccnc2N(C)C)c1C`, the Percent Effect was 35.3%.
Under `CNC(=O)c1cnc(/C=C/c2ccc(OC)c(O)c2)s1` stands -56.5%; under `CNC(=O)[C@H]1C[C@@H]2CN(S(=O)(=O)c3ccccc3)C[C@@H]2N1C(C)=O`, -6.09%.
Consider `O=c1c2ccccc2nc2n1CCN(Cc1cccs1)CC2`, for which the Percent Effect was 12%.
On to `N#Cc1ccc(CN2CCN(C(=O)c3cc(C4CC4)[nH]n3)CC2)cc1`, for which the Percent Effect was -17.1%.
For the compound `CC(C)Oc1cc(N2CCC(N3CCC(O)CC3)CC2)nc(N)n1`, the Percent Effect was 2.73%.
Under `Cc1cnn(C2CCCN(C(=O)c3cnc4ccccc4n3)C2)c1` (centres undefined) stands 25.1%.
Turning to `CCc1noc(C(C)N2CCN(Cc3nnc(C4CC4)o3)CC2)n1` (centres undefined), the Percent Effect is 10.9%.
For `CCOC(=O)c1c(NC(=O)CN2CCN(C(C)=O)CC2)sc2c1CCC2`, the Percent Effect is 16.4%.
On to `O=C(c1ccc(F)cc1Cl)N1CCC(Nc2cccnn2)CC1`, for which the Percent Effect was -21.1%.
The result for `CC(C)n1ccnc1C1CCN(Cc2ccc(Cl)s2)CC1` reads -48.4%; that for `COCC(=O)N(C)Cc1ccc(Cl)c(Cl)c1`, 2.03%; that for `COc1c(CNCC(c2cccc(F)c2)N(C)C)c(C(C)C)nn1C` (centres undefined), -15.5%.
The result for `COCc1noc(C2(c3ccc(F)cc3)CCOCC2)n1` reads -10.8%.
